Measured values published in PubChem BioAssay (Tox21).
Inconclusive results are not listed. Calls of active or inactive are those of the source. Unless noted, calls follow the shape of the dose curve; as a rule, active = well fitted curve in the direction sought with a large enough effect in the repeat runs; inconclusive = weak or mixed curves; inactive = no such curve, though single readings can be large; an effect the other way counts as inactive or inconclusive.

Experiments:
[1] = qHTS assay to identify small molecule antagonists of the glucocorticoid receptor (GR) signaling pathway - cell viability counter screen (AID 720693); also: nearly all actives have a fitted effect of over 55% in size
[2] = qHTS assay for identifying genotoxic compounds that show differential cytotoxicity against isogenic chicken DT40 cell lines with known DNA damage response pathways - Rev3 mutant cell line (AID 743014); also: nearly all actives have a fitted effect of over 55% in size; also: potency is read from the fitted curve at half-maximal effect
[3] = qHTS assay to identify small molecule antagonists of the androgen receptor (AR) signaling pathway using the MDA cell line - cell viability counter screen (AID 743041; also: nearly all actives have a fitted effect of over 45% in size)
In short: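 R1881-driven MDA-kb2 AR-luc cells, 3,000/well, were dosed with library compounds for 16 h; cell health came from CellTiter-Fluor fluorescence in the reporter wells.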

[4] = qHTS assay to identify small molecule antagonists of the androgen receptor (AR) signaling pathway - cell viability counter screen (AID 743033; also: nearly all actives have a fitted effect of over 45% in size)
[5] = qHTS assay to identify small molecule antagonists of the thyroid receptor (TR) signaling pathway - cell viability counter screen (AID 743064); also: nearly all actives have a fitted effect of over 50% in size; also: potency is read from the fitted curve at half-maximal effect
In short: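 Fluorescence from CellTiter-Fluor, added after 23.5 h exposure at 37 °C, reported viability of GH3.TRE-Luc cells co-treated with compound and 1 nM T3. Measured in the same wells as the luciferase TR readout.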

[6] = qHTS assay for identifying genotoxic compounds that show differential cytotoxicity against isogenic chicken DT40 cell lines with known DNA damage response pathways - wild type cell line (AID 743012); also: nearly all actives have a fitted effect of over 60% in size
In short: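 Cells (DT40 wild type, 300/well) are treated with DMSO-dissolved compounds after a ~0.5 h pre-incubation and kept 40 h at 37 C/5% CO2. Viability is then measured by CellTiter-Glo luminescence following 30 min at room temperature.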

[7] = qHTS assay for identifying genotoxic compounds that show differential cytotoxicity against isogenic chicken DT40 cell lines with known DNA damage response pathways - Rad54/Ku70 mutant cell line (AID 743015); also: nearly all actives have a fitted effect of over 60% in size
[8] = biological target: Androgen receptor (Homo sapiens) (UniProt P10275); test: qHTS assay to identify small molecule agonists of the androgen receptor (AR) signaling pathway (AID 743036; active = well fitted activation curve with a large enough effect in the signal ratio in the repeat runs, with a control signal flat, not every such curve was filed as active; the % refers to the signal ratio)
Androgen receptor (Homo sapiens), sequence (P10275 whole entry, looked up): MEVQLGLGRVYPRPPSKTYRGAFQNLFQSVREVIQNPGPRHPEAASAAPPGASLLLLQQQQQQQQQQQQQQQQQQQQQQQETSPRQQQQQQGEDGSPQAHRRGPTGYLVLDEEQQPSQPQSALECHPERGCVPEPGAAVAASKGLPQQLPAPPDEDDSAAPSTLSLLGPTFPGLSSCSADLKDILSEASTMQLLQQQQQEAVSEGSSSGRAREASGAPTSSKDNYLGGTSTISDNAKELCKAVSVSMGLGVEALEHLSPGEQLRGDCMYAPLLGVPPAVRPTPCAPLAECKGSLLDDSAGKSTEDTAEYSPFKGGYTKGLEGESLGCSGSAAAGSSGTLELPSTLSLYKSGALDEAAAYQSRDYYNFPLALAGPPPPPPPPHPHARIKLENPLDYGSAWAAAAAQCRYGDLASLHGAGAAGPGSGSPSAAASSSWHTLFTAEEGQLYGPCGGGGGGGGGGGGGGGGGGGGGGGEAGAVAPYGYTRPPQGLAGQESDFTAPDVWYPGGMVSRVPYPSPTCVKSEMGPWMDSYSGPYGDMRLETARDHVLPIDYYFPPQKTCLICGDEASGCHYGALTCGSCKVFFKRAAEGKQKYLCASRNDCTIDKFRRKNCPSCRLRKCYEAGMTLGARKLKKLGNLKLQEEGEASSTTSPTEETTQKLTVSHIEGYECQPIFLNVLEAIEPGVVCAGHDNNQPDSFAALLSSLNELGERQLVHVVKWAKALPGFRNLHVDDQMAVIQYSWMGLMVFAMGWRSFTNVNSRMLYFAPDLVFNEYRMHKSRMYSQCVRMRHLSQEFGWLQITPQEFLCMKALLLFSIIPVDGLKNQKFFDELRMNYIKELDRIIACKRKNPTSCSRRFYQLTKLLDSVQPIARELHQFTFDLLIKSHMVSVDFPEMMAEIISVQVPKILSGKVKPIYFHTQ
In short: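 Fluorescence from a beta-lactamase FRET substrate served as read-out in AR-UAS-bla GripTite HEK293 cells. Cells were treated with DMSO-dissolved compounds for 16 h at 37C, then with LiveBLAzer B/G substrate for 2 h at room temperature.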

[9] = biological target: Androgen receptor (Homo sapiens) (UniProt P10275); test: qHTS assay to identify small molecule antagonists of the androgen receptor (AR) signaling pathway using the MDA cell line (AID 743042; also: nearly all actives have a fitted effect of over 55% in size)
In short: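 Antagonist mode: compounds plus R1881 agonist added to MDA-kb2 AR-luc cells, incubated 16 h at 37C. Luciferase reporter luminescence quantified, with multiplexed CellTiter-Fluor readout for cell viability.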

[10] = biological target: Androgen receptor (Homo sapiens) (UniProt P10275); test: qHTS assay to identify small molecule antagonists of the androgen receptor (AR) signaling pathway (AID 743035; active = well fitted inhibition curve with a large enough effect in the signal ratio in the repeat runs, not every such curve was filed as active; the % refers to the signal ratio)
In short: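 Antagonism is scored as loss of R1881-driven beta-lactamase reporter expression in HEK293 cells carrying the reporter under a UAS element, after 16 h co-treatment at 37C and a 2 h room-temperature FRET substrate read.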

Measured: Potency

CN1CCOC(c2ccccc2)c2ccccc2C1 (stereo not given)
inactive: [1] | [2] | [3]

C=CCN1C[C@H](C(=O)N(CCCN(C)C)C(=O)NCC)C[C@@H]2c3cccc4[nH]cc(c34)C[C@H]21
active: [5] 3.76 µM
inactive: [1] | [2] | [4]

CC1=C(C(=O)O)N2C(=O)[C@@H](NC(=O)[C@H](N)c3ccccc3)[C@H]2SC1
inactive: [6] | [2] | [7] | [4] | [3]

CC1=NN(c2ccc(S(=O)(=O)O)cc2)C(=O)C1
inactive: [6] | [2] | [7] | [4] | [3]

COc1cc2c(cc1OC)C(=O)C(CC1CCN(Cc3ccccc3)CC1)C2 (stereo not given)
inactive: [1] | [4] | [8] | [3] | [9]

CC(=O)OC(C)=O
inactive: [6] | [2] | [7] | [4] | [3]

CC(C)c1ccc(C=O)cc1
inactive: [1] | [2] | [4] | [3]

OCC(O)CN1CCN(c2ccccc2)CC1 (stereo not given)
inactive: [1] | [2] | [7] | [4] | [3]

CC1CC(=O)CC(C)(C)C1 (stereo not given)
inactive: [6] | [2] | [7] | [4] | [3]

O=C1OCCO1
inactive: [6] | [2] | [7] | [4] | [3]

CCCC(=O)Nc1ccc(OCC(O)CNC(C)C)c(C(C)=O)c1 (stereo not given)
inactive: [6] | [2] | [4] | [3]

CCOC(=O)CC1(C)OCC(C)O1 (stereo not given)
inactive: [6] | [2] | [4] | [3] | [5]

Cc1ccc(C)c([N+](=O)[O-])c1
inactive: [6] | [2] | [4] | [3]

N[C@@H](Cc1ccc(O)cc1)C(=O)O
inactive: [4]

C=C(C)[C@@H]1CC=C(C)CC1
inactive: [4] | [3] | [5]
active: [2] 68.6 µM

CC(C)=CCC/C(C)=C/COC=O
inactive: [6] | [7] | [4] | [5]

Cc1ccc(N)cc1S(=O)(=O)O
inactive: [6] | [2] | [4] | [3] | [5]

O=C(O)c1cc2ccccc2nc1C(=O)O
inactive: [6] | [2] | [7] | [4] | [3] | [5]

OC1OCCOC1O (stereo not given)
inactive: [6] | [2] | [7] | [4] | [3] | [5]

N#CCC(=O)NN
inactive: [6] | [2] | [7] | [4] | [5]

ONc1ccccc1
inactive: [7] | [4] | [3] | [5]

C/C=C(\C)C(=O)OCCc1ccccc1
inactive: [6] | [2] | [7] | [4] | [3] | [5]

O=C1CCCCO1
inactive: [6] | [2] | [4] | [5]

O=Cc1ccccc1Cl
inactive: [6] | [2] | [7] | [4] | [3] | [5]

OCC1CCC(CO)CC1 (stereo not given)
not listed: [1] | [5] | [7]
inactive: all other assays above

C=CC/C=C/C
inactive: [6] | [2] | [4] | [3] | [5]

CC12CCC(C1)C(C)(C)C2O (stereo not given)
inactive: [6] | [2] | [7] | [4] | [3] | [5]

O=C(Cl)c1ccccc1[N+](=O)[O-]
not listed: [1] | [5] | [7]
inactive: all other assays above

CCCCCCC1(C)CCC(=O)O1 (stereo not given)
inactive: [2] | [4] | [5]

CCCCCC(C)O (stereo not given)
inactive: [6] | [7] | [4] | [5]

O=C(O)CCCCCC(=O)O
inactive: [6] | [2] | [7] | [4] | [3] | [5]

O=C(CCCCC(=O)Nc1c(I)cc(I)c(C(=O)O)c1I)Nc1c(I)cc(I)c(C(=O)O)c1I
inactive: [6] | [2] | [7] | [4] | [3] | [5]

OCC1(CO)COCOC1
inactive: [2] | [7] | [4] | [3] | [5]

CC1(C)[C@H]2CC[C@](C)(C2)[C@H]1O
inactive: [6] | [2] | [7] | [3] | [5]

CCCCCCCCCOC(=O)CCCCC(=O)OCCCCCCC
inactive: [6] | [2] | [4] | [5]

N#Cc1cscn1
inactive: [6] | [2] | [7] | [4] | [3] | [5]

CC(=O)C1C(=O)C=C(C)OC1=O (stereo not given)
inactive: [6] | [2] | [7] | [4] | [3] | [5]

CSc1cnccn1
inactive: [6] | [2] | [4] | [5]

CCCCOCCOC(=O)COc1ccc(Cl)cc1Cl
inactive: [6] | [2] | [7] | [4] | [3] | [5]

CCC(C)OC(C)CC (stereo not given)
not listed: [1] | [7]
inactive: all other assays above

Cc1ncc([N+](=O)[O-])n1CC(C)O (stereo not given)
inactive: [6] | [7] | [4] | [3] | [5]

COc1nc(N)nc2nc[nH]c12
inactive: [6] | [2] | [7] | [4] | [5]

O=C(NCN1CCOCC1)c1cnccn1
not listed: [1] | [7]
inactive: all other assays above

Cc1ccccc1C(N)=O
inactive: [6] | [7] | [4] | [3]
